# D2 ag-1: Beta-Arrestin HTS for Positive Allosteric Modulators of the Human D2 Dopamine Receptor: Agonists | D(2) dopamine receptor (Homo sapiens), P14416 | DiscoveRx PathHunter D2 beta-arrestin, luminescence, 90 min; 100% = 57 uM dopamine signal | activation, % (test concentration not listed) | actives 0.084% (n = 360,000); in the data active = activation above about 40%
# Target sequence (P14416 whole entry, looked up): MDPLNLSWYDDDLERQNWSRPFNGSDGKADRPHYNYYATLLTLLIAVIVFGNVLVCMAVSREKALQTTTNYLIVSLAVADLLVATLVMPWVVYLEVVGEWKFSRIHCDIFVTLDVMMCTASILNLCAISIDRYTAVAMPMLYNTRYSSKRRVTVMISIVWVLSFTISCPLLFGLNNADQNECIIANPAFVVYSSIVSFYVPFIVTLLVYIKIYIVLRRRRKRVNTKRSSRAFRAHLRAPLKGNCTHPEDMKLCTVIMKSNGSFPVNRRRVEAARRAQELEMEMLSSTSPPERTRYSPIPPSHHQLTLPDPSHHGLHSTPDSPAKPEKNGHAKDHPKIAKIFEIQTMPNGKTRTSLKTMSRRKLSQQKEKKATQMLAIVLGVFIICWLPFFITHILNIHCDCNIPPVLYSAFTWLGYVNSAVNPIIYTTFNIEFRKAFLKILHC
#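 Agonist mode: compounds alone added to overnight-plated D2 PathHunter cells for 90 min at 37 C, with 57 uM final dopamine (EC100) defining full response. Beta-arrestin recruitment detected by chemiluminescent reagent, read after 1 h at ambient temperature.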
# D2 PAM-1: Beta-Arrestin HTS for Positive Allosteric Modulators of the Human D2 Dopamine Receptor: Potentiators | D(2) dopamine receptor (Homo sapiens), P14416 | DiscoveRx D2 beta-arrestin cells, luminescence, 90 min; 100% = 57 uM dopamine signal | potentiation, % (no concentration beside the values) | actives 0.23% (n = 360,000) | AID 624464, 2012; in the data active = potentiation above about 50%
#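 PathHunter beta-arrestin assay in DiscoveRx D2 cells. Compounds were added with an EC20 of dopamine (50 nM final) for 90 min at 37 deg C. Luminescence was read 1 h after detection reagent, with 57 uM dopamine as the EC100 control.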
# D2 ag-2: HTS Assay for Allosteric Agonists of the Human D2 Dopamine Receptor: Primary Screen for Agonists; D(2) dopamine receptor (Homo sapiens), P14416; HEK293 T-REx D2 cells, calcium flux agonist mode; activation, % at 2 µM; actives 0.53% (n = 340,000); AID 485358, 2010;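 active = activation over 3 SD above normal in the single-dose calcium agonist read, cut at about 30% in these data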; also: 0% is about no effect
#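 In this primary screen, compounds producing a positive calcium signal within 180 s of addition to tetracycline-induced, force-coupled HEK293 Trex D2 cells are flagged; cells are dye-loaded with a no-wash calcium kit beforehand.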
# D2 antagonist: HTS Assay for Allosteric Antagonists of the Human D2 Dopamine Receptor: Primary Screen for Antagonists | D(2) dopamine receptor (Homo sapiens), P14416 | HEK293 TREx D2 cells, calcium flux, dopamine EC80 | inhibition, % at 10 µM | actives 2% (n = 340,000); in the data active = inhibition above about 30%; inactive = below that, where a call was filed; also: 0% is about no effect
#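 Calcium mobilization kinetics were recorded at 1 s intervals in tetracycline-induced HEK293 T-REx D2 cells, first for 180 s after compound addition and then 180 s after EC80 dopamine.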
# D2 PAM-2: HTS Assay for Positive Allosteric Modulators of the Human D2 Dopamine Receptor: Primary Screen for Potentiators | HEK293 T-REx D2, calcium flux, EC20 dopamine potentiation | AID 485347, 2010 | potentiation, % at 10 µM | actives 0.34% (n = 340,000);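 active = potentiation over 3 SD above the plate norm, cut at about 30% in these data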; also: 0% is about no effect
#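 Tetracycline-induced HEK293 T-REx cells force-coupled to calcium signalling expressed D2; compounds were pin-added after a 10 s baseline, read kinetically 180 s, then an EC20 dopamine challenge followed with a further 180 s calcium read.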
# The depositor's hits bear a star; u = inconclusive; x = no result shown. Sampled rows, rich in hits. Any-hit rate of the full collection: about 2.4%.
SMILES,D2 ag-1,D2 PAM-1,D2 ag-2,D2 antagonist,D2 PAM-2
CS(=O)(=O)Nc1ccc(C(=O)N2CCN(c3ccccc3F)CC2)cc1,-2,-3,0,63*,-6
CCc1ccccc1OCCCCN1CCCC1,-6,-38,2,46*,-18
CCC(=O)N1CCc2cc(S(=O)(=O)CCC(=O)NCCc3ccc(S(N)(=O)=O)cc3)ccc21,-1,-6,0,32*,-6
CCCn1c(=O)n(-c2ccccc2Cl)c(=O)c2sc3ccccc3c21,x,x,x,x,25
CCOC(=O)CC1C(=O)NCCN1c1nc2c(C)cccn2c(=O)c1/C=C1\SC(=S)N(CC(C)C)C1=O (stereo not drawn),x,x,33*,19,-2
O=C(c1ccccc1)N1CCC(CC2CC(c3cccc(Br)c3)=NO2)(C(=O)NCC2CCCCC2)CC1 (stereo not drawn),0,-13,1,31*,9
CCOC(=O)c1c(-c2ccc(C)cc2C)csc1NC(=O)c1ccccc1Cl,x,x,x,x,0
CC1CCN(S(=O)(=O)c2cc(C(=O)NC3(C)CCS(=O)(=O)C3)ccc2Br)CC1 (stereo not drawn),12,-4,0,31*,-3
COc1cc2nc(/C=C/c3ccc(N(C)C)cc3)sc2cc1SC,-3,-8,67*,24,-4
Cc1ccc(CNC(=O)CC2Oc3ccccc3NC2=O)cc1 (stereo not drawn),x,x,x,x,-3
COc1ccc(OC)c2sc(N3CCN(C(=O)C(C)(C)C)CC3)nc12,x,x,0,x,-7
Cc1ccc(-n2c(=O)c3ccc(C(=O)NCc4ccco4)cc3n(CC(=O)Nc3ccccc3C(F)(F)F)c2=O)cc1,x,x,x,x,2
CC(=O)c1ccc(NC(=O)c2cn(-c3ccccc3)nc2-c2ccncc2)cc1,-3,-24,0,-3,35*
Cc1ccc(-c2csc(/C(C#N)=C/c3ccccc3Cl)n2)cc1,x,x,1,x,0
Cc1nn(-c2ccccc2)c(Cl)c1/C=N/NC(=O)CNC(=O)c1ccccc1Cl,-6,-13,0,46*,-12
CCOc1ccc(-c2c(C(=O)N/N=C/c3ccccc3)nnn2-c2nonc2N)cc1,1,-7,4,-2,28
O=C(Nc1ccc(F)cc1)c1oc2ccccc2c1NC(=O)C1CC1,2,-14,0,1,2
COc1cc(NC(=O)c2cc(C3CC3)nc3c2c(C)nn3-c2ccc(C)cc2)cc(OC)c1,x,x,-1,x,0
O=c1cc(N2CCOCC2)[nH]c(=O)n1-c1ccc(Cl)cc1,-3,-12,0,41*,-4
CCOC(=O)C(C)n1cnc2c(nnn2-c2ccccc2)c1=O (stereo not drawn),-2,-3,0,-19,-2
Cc1cc(NC(=O)CSc2nnc(-c3cccs3)n2N)no1,-2,-7,0,39*,10
Cc1ccc(C(C(=O)NC2CCCCC2)N(C)Cc2ccccc2)cc1 (stereo not drawn),x,x,x,x,6
Cc1ccc(NC(=O)CS(=O)CC(=O)NC2CCN(Cc3ccccc3)CC2)c(C)c1 (stereo not drawn),-2,-21,-1,9,-2
COc1cc(NC(=O)c2cccc3c(-c4cccnc4)coc23)cc(OC)c1OC,44*,9,x,x,x
COc1ccc(Cn2c(C)nc3c(c2=O)c2nc4ccccc4nc2n3Cc2ccco2)cc1,0,0,x,x,x
SMILES,D2 ag-1,D2 PAM-1,D2 ag-2,D2 antagonist,D2 PAM-2
CCOC(=O)c1cc(-c2ccccc2)n(CCC(=O)NCCc2ccc(C)cc2)c1C,x,x,1,x,2
CCOC(=O)N1CCN(C(=O)c2ccc(OCC)c(OCC)c2)CC1,-5,-20,0,33*,1
CCc1ccc(CN(C)CC(=O)Nc2sccc2C#N)cc1,-3,-13,0,64*,9
C/C(=N\O)c1cc(Cl)cc(Cl)c1O,-5,-8,0,-9,14
COc1ccc(CNC(=O)c2cnc3sc(N4CCC(C)CC4)nn3c2=O)c(OC)c1,x,x,0,x,5
Cc1cc(=O)n(Cc2cccc(Cl)c2)c2c1c(C)nn2-c1ccccc1,x,x,0,x,11
CCc1cc(C(=O)OC)c(NC(=O)CC2SC(N)=NC2=O)s1 (stereo not drawn),-5,-3,-1,31*,9
COCCn1c(Cc2ccccc2)nnc1SCC(=O)NC1CC1,-6,-4,2,32*,12
C=CCNc1nc(Cl)nc(Nc2ccc(OC)cc2OC)n1,-1,-4,0,-13,1
Cc1ccc(S(=O)(=O)N(C)C)cc1NC(=O)COC(=O)c1n[nH]c(=O)c2ccccc12,-7,-19,0,52*,-21
Cc1cccc(C(=O)O/N=C(\N)c2ccc(Br)cc2)c1,u,138*,-2,-19,-7
C#Cc1ccc(CN2CCN(CCCc3ccccc3)C(CCO)C2)cc1 (stereo not drawn),1,-26,0,75*,-19
Cc1ccc(N2C(N)=C(C#N)C3(C(=O)N(C)c4ccccc43)C3=C2CC(C)(C)CC3=O)cc1Cl (stereo not drawn),-1,-2,1,-1,-12
CSc1ccc(/C=N/n2c(C)nnc2C)cc1,-2,0,2,35*,1
COc1ccc(CNC(=O)CCc2cn(C)c3ccccc23)cc1,x,x,0,x,3
COc1ccc2c(CNCCc3ccccc3)c(C(=O)O)n(Cc3cccc(F)c3)c2c1,x,x,0,x,-8
Cc1ccc(N=c2c([N+](=O)[O-])nn(-c3ccccc3)n2O)c(C)c1,10,55*,1,7,10
COC(=O)/C(=C/c1ccc(OC)cc1)NC(=O)c1ccco1,-1,4,0,8,-4
COc1ccccc1-c1c(C)nn2c(-c3ccccc3)cc(-c3ccccc3)nc12,x,x,1,x,x
O=C(Nc1ccc(S(=O)(=O)NC2=NCCCCC2)cc1)c1ccc([N+](=O)[O-])s1,7,68*,0,-20,-3
